Screening results: PubChem, several laboratories
Hits are enriched below; roughly 2% of the tested compounds scored in any of these assays.
KKLEB tox: reduces viability of KKLEB cystic fibrosis airway cells; 360,000 tested, 0.36% active; activity change (cytotoxicity), % at 5 µM; KKLEB CF airway cells viability, ATPlite luminescence, overnight; stronger effect = lower value; cells stimulated with P. aeruginosa culture filtrate;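 active means corrected activity change at or below -50% at 5 µM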
PAX8 reporter: inhibitors of PAX8 transcriptional activity in RMG-I cells; RMG-I TPO-luciferase reporter, SteadyGlo, 24 h; inhibition, % at 12.6 µM; 360,000 tested, 1.2% active; AID 652154;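 active means mean replicate inhibition at least 60% with every replicate also reaching 60%; inconclusive means only one of the two criteria is met; inactive means mean below 60% and not all replicates reaching 60%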;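 further: luciferase light reporting Pax8 driven TPO promoter activity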
LGR2 inh: Drosophila LGR2 receptor signaling inhibition. HEK293 LGR2, CRE-luciferase, bursicon-stimulated, 4 h. inhibition, % at 9.99 µM. 380,000 tested, 0.35% active. AID 720647;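 active means drop in luminescence signal, shown as inhibition above about 50% in the replicate tests, limit read from the data, passing the limit was not always enough; inconclusive means probably only some replicates passing the limit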;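 further: agonist challenge used bursicon conditioned medium at about half maximal strength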
EWS-Fli inh: EWS/Fli transcriptional activity inhibition | A673 NR0B1-luciferase reporter, viability-normalised | inhibition, % at 12.6 µM | 350,000 tested, 0.67% active | AID 651661;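 active means mean inhibition of at least 50% after viability correction, with every replicate also passing that limit; inconclusive means mean reaches 50% but only one of two replicates passes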;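 further: firefly luciferase signal divided by Alamar Blue viability fluorescence both relative to DMSO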
Shn3 3UTR inh: reduces Shn3 3'UTR luciferase signal in osteoblasts; Clone20 osteoblast Shn3 3'UTR firefly luciferase, 24 h; inhibition, % at 12.5 µM; 360,000 tested, 0.52% active;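 active means mean inhibition of at least 75% with every replicate also reaching 75%; inconclusive means mean inhibition at least 75% but some replicate below; inactive means mean inhibition below 75%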
CF NFkB block: cystic fibrosis NF-kB activation inhibition. inhibition, % at 5 µM. 360,000 tested, 0.86% active. KKLEB NF-kB-GFP reporter, PAF-induced, GFP fluorescence overnight;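 active means at least 50% inhibition at 5 µM, scaled per plate between neutral and stimulator controls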;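 further: PAF is a Pseudomonas aeruginosa culture filtrate used as stimulus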
Large screens that a line does not name were inactive; ! = repeats disagree.

O=C(NCC1CCCO1)c1ccc(NC(=O)c2ccc(Br)cc2)cc1 (stereo unspecified)	none
Cc1cccc(-c2ccc([C@H]3[C@@H](CO)N4CCCCN(S(=O)(=O)c5cccc(C)c5)C[C@@H]34)cc2)c1	PAX8 reporter 96 (no result: KKLEB tox, Shn3 3UTR inh, CF NFkB block)
COc1cc(OC)c(NC2=CC(=O)C(=O)c3ccccc32)cc1Cl	PAX8 reporter 93, CF NFkB block 85
CC(NCc1ccc(OCc2ccc(Cl)cc2)cc1)C(O)c1ccccc1 (stereo unspecified)	Shn3 3UTR inh 97.0
C[C@@H]1CN([C@H](C)CO)C(=O)c2cc(NC(=O)Cc3ccccc3)ccc2O[C@@H](C)CCCCO[C@@H]1CN(C)C(=O)Nc1cccc2ccccc12	PAX8 reporter 64 (no result: KKLEB tox, Shn3 3UTR inh, CF NFkB block)
O=C(Nc1cccc(F)c1)N[C@@H]1CC[C@@H](CCNS(=O)(=O)c2cccc(Cl)c2)O[C@@H]1CO	PAX8 reporter 106.5 (no result: KKLEB tox, Shn3 3UTR inh, CF NFkB block)
O=C(Nc1ccc(N2CCCCC2)cc1)c1cncc(Br)c1	none (no result: PAX8 reporter, LGR2 inh, EWS-Fli inh)
O=C(/C=C/Nc1ccc(Br)cc1F)c1ccco1	KKLEB tox -65, LGR2 inh 89, EWS-Fli inh 73
C[C@H]1CN([C@@H](C)CO)C(=O)c2cccc(NC(=O)NC3CCCCC3)c2O[C@@H]1CN(C)C(=O)Nc1cccc2ccccc12	none (no result: KKLEB tox, Shn3 3UTR inh, CF NFkB block)
C[C@@H]1CCCCO[C@@H](CN(C)S(=O)(=O)c2ccc(Cl)cc2)[C@H](C)CN([C@H](C)CO)C(=O)c2cc(NS(=O)(=O)c3ccc(Cl)cc3)ccc2O1	PAX8 reporter 90.1 (no result: KKLEB tox, Shn3 3UTR inh, CF NFkB block)
CCOc1ccccc1NC(=O)C(=O)N/N=C/c1cc(Br)ccc1O	Shn3 3UTR inh 91
CCC(=O)N1[C@@H](CO)[C@H](c2ccc(-c3ccccc3)cc2)[C@@H]1CNC(=O)COC	none (no result: KKLEB tox, Shn3 3UTR inh, CF NFkB block)
Cc1ccc(Cn2ccsc2=NC(=O)CCl)cc1	KKLEB tox -92.3, PAX8 reporter 114.1, CF NFkB block 93.8
O=C(C[C@H]1CC[C@@H]2[C@H](COC[C@H](O)CN2Cc2cccc(C(F)(F)F)c2)O1)NCc1ccc(Cl)cc1	none (no result: KKLEB tox, Shn3 3UTR inh, CF NFkB block)
CC(C)C[C@H]1CNC(=S)N1CC1CCN(CC2CCC(C(C)(C)C)CC2)CC1 (stereo partly specified)	Shn3 3UTR inh 93.1
COc1cccc(-c2ccc(C3[C@H]4CNC[C@@H]3N4Cc3ccc(F)cc3)cc2)c1 (stereo partly specified)	EWS-Fli inh 63! (no result: KKLEB tox, Shn3 3UTR inh, CF NFkB block)
CC(=O)N1C[C@H]2[C@@H](c3ccccc31)[C@@H](CO)N2C(=O)c1ccc(F)cc1	none (no result: KKLEB tox, Shn3 3UTR inh, CF NFkB block)
Cc1nn(CCO)c2nc(-c3cccs3)cc(C(F)(F)F)c12	PAX8 reporter 161
COc1nn(-c2ccccc2)c(=O)c(Cl)c1Cl	KKLEB tox -66.4, PAX8 reporter 117.2, EWS-Fli inh 76.0, CF NFkB block 91.1
CC(C)C[C@H](NC(=O)c1[nH]cnc1C(=O)N[C@@H](Cc1ccccc1)C(=O)OC(C)(C)C)C(=O)OC(C)(C)C	PAX8 reporter 68
O=C(N/N=C/c1cc(Cl)ccc1O)c1ccc(Br)cc1	PAX8 reporter inconclusive, CF NFkB block 57 (no result: EWS-Fli inh)
Oc1c(CN2CCc3ccccc3C2)cc(Cl)c2cccnc12	Shn3 3UTR inh 87 (no result: PAX8 reporter, LGR2 inh, EWS-Fli inh)
CN(C[C@H]1N[C@@H](CO)[C@@H]1c1ccccc1)C(=O)c1ccccn1	none (no result: KKLEB tox, Shn3 3UTR inh, CF NFkB block)
O=C(Cc1ccccn1)NCC[C@H]1CC[C@@H](NC(=O)c2ccccc2F)[C@H](CO)O1	none (no result: KKLEB tox, Shn3 3UTR inh, CF NFkB block)
O=[N+]([O-])c1ccc(Nc2ccc(N3CCOCC3)cc2)c([N+](=O)[O-])c1	PAX8 reporter 90
Nc1nc2ccc(OC(F)(F)F)cc2s1	KKLEB tox -56 (no result: LGR2 inh)
COc1ccc(C2CC(O)(c3ccccc3)Oc3cc(OC)c(OC)c(OC)c32)cc1 (stereo unspecified)	none
Cc1cc(C)c(S(=O)(=O)/N=C2\C=C(NS(=O)(=O)c3ccccc3)C(=O)c3ccccc32)c(C)c1	CF NFkB block 51 (no result: EWS-Fli inh)
O=C(Nc1ccc(N2CCOCC2)cc1)Nc1ccc2nc(-c3ccco3)c(-c3ccco3)nc2c1	CF NFkB block 69.8 (no result: PAX8 reporter, LGR2 inh, EWS-Fli inh)
CN(Cc1cnn(Cc2ccccc2)c1)C(=O)c1cccc(S(=O)(=O)N2CCOCC2)c1	none
C[C@H]1CN([C@@H](C)CO)C(=O)c2cc(-c3cccc(F)c3)cnc2O[C@@H]1CN(C)Cc1ccccn1	none (no result: KKLEB tox, Shn3 3UTR inh, CF NFkB block)
CCn1c2ccccc2c2cc(NC(=O)CNCc3ccccc3OC)ccc21	EWS-Fli inh 57
C[C@@H]1CN([C@H](C)CO)C(=O)c2cc(NC(=O)CCN3CCOCC3)ccc2O[C@@H]1CN(C)Cc1ccc(Oc2ccccc2)cc1	none (no result: KKLEB tox, PAX8 reporter, Shn3 3UTR inh, CF NFkB block)
COc1ccc2oc(C(=O)OCC(=O)NCCc3ccccc3)c(C)c2c1	none
O=C(N/N=C\c1cc(Br)ccc1O)c1ccc(S(=O)(=O)N2CCCCC2)cc1	Shn3 3UTR inh 91
CO[C@H]1CN(C)C(=O)c2ccc(NC(=O)c3ccccc3F)cc2OC[C@H](C)N(C(C)=O)C[C@H]1C	none (no result: KKLEB tox, Shn3 3UTR inh, CF NFkB block)
C[C@H]1CN([C@@H](C)CO)C(=O)c2cccc(NS(=O)(=O)c3ccc(Cl)cc3)c2O[C@@H]1CN(C)Cc1ccc(C(F)(F)F)cc1	none (no result: KKLEB tox, PAX8 reporter, Shn3 3UTR inh, CF NFkB block)
COc1ccc2c3c([nH]c2c1)[C@@H](CO)N(Cc1cccc(Cl)c1)CC31CCN(C(C)=O)CC1	none (no result: KKLEB tox, PAX8 reporter, Shn3 3UTR inh, CF NFkB block)
CS(=O)(=O)N1C[C@H](O)COC[C@@H]2O[C@@H](CC(=O)NCCc3ccncc3)CC[C@H]21	none (no result: KKLEB tox, Shn3 3UTR inh, CF NFkB block)
O=C(C[C@@H]1CC[C@@H]2[C@H](COC[C@H](O)CN2Cc2cccc(Cl)c2)O1)NCc1cccc(F)c1	none (no result: KKLEB tox, Shn3 3UTR inh, CF NFkB block)
C[C@H]1CCCCO[C@H](CN(C)Cc2ccccc2)[C@@H](C)CN([C@@H](C)CO)C(=O)c2cc(NC(=O)Cc3ccccc3)ccc2O1	none (no result: KKLEB tox, Shn3 3UTR inh, CF NFkB block)
C(=NN1CCCCCC1)c1cccc2ccccc12	none (no result: LGR2 inh)
COc1cccc(/C=C2\SC(=S)N(CCCC(=O)N(CCO)c3ccccc3)C2=O)c1	PAX8 reporter 65.0
C[C@H]1CCCCO[C@H](CN(C)C(=O)Nc2ccc(C(F)(F)F)cc2)[C@@H](C)CN([C@@H](C)CO)C(=O)c2cc(NC(=O)Nc3ccccc3)ccc2O1	PAX8 reporter 81 (no result: KKLEB tox, Shn3 3UTR inh, CF NFkB block)
COC(=O)c1ccccc1NC(=S)N(Cc1ccc2c(c1)OCO2)Cc1cc2cc(OC)ccc2[nH]c1=O	Shn3 3UTR inh 89 (no result: EWS-Fli inh)
O=[N+]([O-])c1ccc(O)c(-c2nc(-c3ccccc3)c(-c3cccs3)[nH]2)c1	KKLEB tox -59.6, CF NFkB block 62.3 (no result: PAX8 reporter, LGR2 inh, EWS-Fli inh)
COc1cccc(-c2ccc3c(c2)[C@H]2[C@H](CCN2S(=O)(=O)c2ccccc2C)[C@H](CO)N3C)c1	none (no result: KKLEB tox, Shn3 3UTR inh, CF NFkB block)
C[C@H](CO)N1C[C@H](C)[C@H](CN(C)CC2CCCCC2)Oc2ccc(NC(=O)NC3CCCCC3)cc2CC1=O	none (no result: KKLEB tox, Shn3 3UTR inh, CF NFkB block)
C[C@@H]1CN([C@H](C)CO)C(=O)c2cc(NS(=O)(=O)c3ccc(Cl)cc3)ccc2O[C@@H](C)CCCCO[C@@H]1CN(C)S(=O)(=O)c1ccc(Cl)cc1	none (no result: KKLEB tox, Shn3 3UTR inh, CF NFkB block)
O=C(CNC(c1ccccc1)c1ccccc1)Nc1ccccc1F	none
CCSc1cc(N2CCOCC2)nc(-c2ccc(Cl)cc2)n1	PAX8 reporter 135
COCCn1c(SCC(=O)/C=C2\N(C)c3ccccc3C2(C)C)nnc1-c1ccncc1	Shn3 3UTR inh 89
